In PubChem BioAssay AID624304 (Sanford-Burnham Center for Chemical Genomics, 2012):
The whole screen tested about 360,000 compounds, of which about 1,800 (0.5%) were called active.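 Rule for the calls: active = interference check ratio from 0.5 to 1.5 plus GFP to RFP signal ratio inhibition reaching or exceeding a fixed threshold (cut at about 30% in these data, passing the limit was not always enough); inactive = the rest.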 What follows is part of a selection rich in actives, with near analogues and random picks from the rest.

Assay: gst-4 reporter inhibition in live C. elegans – whole organism, uHTS, GFP/RFP fluorescence ratio, strain VP596, SKN-1 inhibitor project, primary screen (AID 624304)
Details: C. elegans VP596 Pgst-4::GFP/RFP ratio, acrylamide-induced, 24 h; at 21.8 µM; active compounds read high
For COc1ccc(NC(=O)C(CC(C)C)NC(=O)C2CCC(C)CC2)cc1 (stereo unspecified), the inhibition was -11.6% (inactive). In the case of COc1ccccc1N1CCN(CC(=O)Nc2ccnn2C2CCCC2)CC1, the inhibition is reported as -9.67% (inactive). With O=C(Oc1ccc(-c2nc(-c3ccccn3)no2)cc1)c1ccccc1 the inhibition was 26.9% (inactive). For Brc1ccc(-c2noc(-c3ccccc3)n2)o1, the inhibition was 53.9% (active). In the case of O=C(NC(=S)Nc1ccc(S(=O)(=O)Nc2ncccn2)cc1)c1cccc(Br)c1, the inhibition is reported as -6.45% (inactive). In the case of CN(Cc1ccccc1)C(=O)COC(=O)c1ccccc1Nc1ccccc1, the inhibition is reported as -4.32% (inactive). In the case of CCCCC(CC)C(=O)Nc1ccc(Cl)cn1 (stereo unspecified), the inhibition is reported as -11.4% (inactive). In the case of CCc1nc2c(OCc3ccc(C(=O)OC)cc3)cccn2c1N(C)C(=O)C(C)C, the inhibition is reported as 7.01% (inactive). In the case of CCCC1OC23CCCCC2C(C#N)(C#N)C1(C#N)C(=N)O3 (stereo unspecified), the inhibition is reported as 39.2% (active). In the case of O=S(=O)(c1cccs1)N1CCc2ccccc2C1, the inhibition is reported as -31.6% (inactive). For O=C(/C=C/c1ccco1)Nc1ccc(Oc2ccccc2)cc1, the inhibition was 48.8% (active). In the case of CN1CN(C)c2ccc([N+](=O)[O-])c3cccc1c23, the inhibition is reported as 38.8% (active). With CC(=O)Nc1cnc(-c2ccc(O)cc2C)cn1 the inhibition was -1.38% (inactive). In the case of COc1cccc(NC(=O)C2CCCN(c3ncnc4c3nc3n4CCCCC3)C2)c1 (stereo unspecified), the inhibition is reported as 35.4% (active). For CC1Cc2ccccc2N1S(=O)(=O)c1cccc(C(=O)NCC(c2ccco2)N2CCCC2)c1 (stereo unspecified), the inhibition was 4.55% (inactive). With N#Cc1c(C(F)(F)F)cc(-c2ccccc2)nc1SCC(=O)N1CCOCC1 the inhibition was 2.8% (inactive). In the case of COc1cccc(CNS(=O)(=O)c2ccc3c(c2)N(C(C)=O)CCS3)c1, the inhibition is reported as 19.6% (inactive). For C=C(C)c1cccc(C(C)(C)NC(=O)NC2CCCC2)c1, the inhibition was -1.51% (inactive). In the case of CC1CCN(c2oc(-c3ccccc3F)nc2C#N)CC1, the inhibition is reported as 35.4% (active). In the case of CCc1ccc(C(=O)NC(=S)Nc2ccccc2N2CCOCC2)cc1, the inhibition is reported as 11% (inactive). In the case of COCCn1cnnc1SCC(=O)Nc1cccc(S(=O)(=O)N2CCCCC2)c1, the inhibition is reported as 47% (active). For O=[N+]([O-])c1cc([N+](=O)[O-])c(Oc2cc(F)cc(F)c2F)cc1NN1CCCCC1, the inhibition was 15.8% (inactive). For O=C(NC1CCCC1)C1CC(=O)N(c2ccc(F)cc2)C1 (stereo unspecified), the inhibition was 0.701% (inactive). In the case of C=C(C)c1cccc(C(C)(C)NC(=O)N2CCN(c3ncccn3)CC2)c1, the inhibition is reported as 36.7% (active). With Cc1ccc(-c2nc3c(Cl)cc(C(F)(F)F)cn3c2Cc2cccc(Cl)c2)cc1 the inhibition was 9.6% (inactive). For CC(=O)Oc1ccc(C(=O)Nc2nccs2)cc1, the inhibition was 3.06% (inactive). For CCN1C(=O)[C@@H]2[C@@H]3CN(S(=O)(=O)c4ccccc4C)[C@@H](c4ccc(Cl)cc4)[C@@H]3C(=O)C[C@@H]2C1=O, the inhibition was 2.39% (inactive). With COc1ccc(CCc2nc(-c3cccs3)no2)cc1 the inhibition was -7.8% (inactive). With Cn1c(=O)c2c(ncn2CC(COCc2ccccc2Cl)OCc2ccccc2Cl)n(C)c1=O (stereo unspecified) the inhibition was -6.9% (inactive). In the case of O=C(C1CCCO1)N1CCN(C(=S)NC2CC2)CC1 (stereo unspecified), the inhibition is reported as -7.31% (inactive). For CC(=O)Nc1ccc(NC(=O)[C@@H](NC(=O)c2cccc(C)c2)C(C)C)cc1, the inhibition was 12.9% (inactive). In the case of O=C(Nc1ccc(-n2cccn2)cc1)C1CCN(Cc2ccsc2)CC1, the inhibition is reported as -1.22% (inactive). With Cn1c(SCC(=O)OC2CCCCC2)nnc1-c1ccc(S(=O)(=O)N2CCCC2)cc1 the inhibition was -4.66% (inactive). In the case of O=C(NC(=S)Nc1ccc(Cl)c(C(=O)O)c1)c1cncc(Br)c1, the inhibition is reported as -0.232% (inactive). For COc1ccc(CC(NC(C)=O)C(=O)N2CCN(C(=O)Nc3cccc(Cl)c3)CC2)cc1OC (stereo unspecified), the inhibition was 40.7% (active). In the case of Cc1onc(-c2ccccc2Cl)c1C(=O)NCCn1ccc2ccccc21, the inhibition is reported as 39.7% (active). In the case of Cn1cc(S(=O)(=O)N2CCN(c3ccc(F)cc3)CC2)c(=O)n(C)c1=O, the inhibition is reported as 1.81% (inactive). With CCCCN1CC(C)(C)[C@H](CC(=O)Nc2ccc(Br)cc2)C1=O the inhibition was 13% (inactive). With CCCCS(=O)c1snnc1C (stereo unspecified) the inhibition was 0.19% (inactive). In the case of CCO[C@@H]1OC(C(=O)NCc2nc3ccccc3[nH]2)=C[C@H](C2CCCCC2)[C@H]1CCCO, the inhibition is reported as 7.19% (inactive). In the case of Clc1ccc(-c2csc(-c3ccncc3)n2)cc1, the inhibition is reported as 73.1% (active). In the case of CC[n+]1c(C)n(-c2ccccc2)c2ccc(NC(C)=O)cc21, the inhibition is reported as -12.4% (inactive). For Fc1cccc(CSc2nnc3ccc(-c4ccncc4)nn23)c1, the inhibition was -27.4% (inactive). With O=C(NC1CCCC1)c1cc(-c2ccccc2)on1 the inhibition was 37.3% (active). With CC1=NN(C(=O)CCc2ccccc2O)C(O)(C(F)(F)F)C1 (stereo unspecified) the inhibition was 0.219% (inactive). With COc1ccc(-n2nc(C(=O)Nc3cc(OC)c(OC)c(OC)c3)c3ccccc3c2=O)c(OC)c1 the inhibition was 6.93% (inactive). With CC(C)Nc1ccc(-n2nc3ccccc3[n+]2[O-])cc1 the inhibition was 8.98% (inactive). In the case of CC(=O)N1CCN(c2ccccc2NC(=S)NC(=O)c2cc3ccccc3o2)CC1, the inhibition is reported as 6.86% (inactive). For COCCNC(=O)CCCN1C(=O)c2ccccc2Sc2ncccc21, the inhibition was 4.78% (inactive). For Clc1ccc(Nc2nc(-c3cccs3)cs2)nc1, the inhibition was 84.2% (active). In the case of Oc1ccc(-c2nncn2-c2ccccc2)cc1, the inhibition is reported as 3.4% (inactive). For CCCCSc1nnc(-c2ccc(C)cc2)o1, the inhibition was 1.11% (inactive). In the case of O=C(CCCNS(=O)(=O)c1cccc2nsnc12)NCCN1CCN(c2ccccc2F)CC1, the inhibition is reported as -3.19% (inactive). In the case of Cc1ccc(-c2ccnc3nc(Sc4ncc(C(F)(F)F)cc4Cl)nn23)cc1, the inhibition is reported as 41.4% (active). For O=S(=O)(c1ccc(Sc2nnc3ccccn23)nc1)N1CCOCC1, the inhibition was 10.2% (inactive). With CCn1cnc2scc(-c3ccc(C)c(C)c3)c2c1=O the inhibition was 9.07% (inactive). For CC(C)c1ccc(NC(=O)COC(=O)c2ccc(CN3CCCC3=O)cc2)cc1, the inhibition was -1.54% (inactive). In the case of O=Cc1c(Cl)cccc1Cl, the inhibition is reported as 2.42% (inactive). For COc1ccccc1N(C)S(=O)(=O)c1ccc(Cl)c(C(=O)Nc2ccncc2)c1, the inhibition was 23.4% (inactive). In the case of CC(C)C[C@@H](COc1ccccc1)N1CCN(CC(C)C)CCC1=O, the inhibition is reported as 12.3% (inactive). For CC(=O)Nc1ccc(NC(=O)CSc2nnc(COc3ccccc3C)n2CC2CCCO2)cc1 (stereo unspecified), the inhibition was -7.59% (inactive). For N/C(Cc1ccc([N+](=O)[O-])cc1)=N\OC(=O)COc1ccc2ccccc2c1, the inhibition was -1.15% (inactive). In the case of CC(C)CN1CC(C)C(=O)N(c2ccccc2)C1=S (stereo unspecified), the inhibition is reported as 6.3% (inactive). In the case of CCCc1cc(C(=O)Nc2ccc(Cl)cn2)cs1, the inhibition is reported as 35% (active). In the case of CC(C)c1nnc(NC(=O)C2CC(=O)N(CCc3ccc(F)cc3)C2)s1 (stereo unspecified), the inhibition is reported as -6.45% (inactive). In the case of COc1cccc(-c2cc3nc(NCc4ccccc4OC)n(C)c(=O)c3s2)c1, the inhibition is reported as -2.32% (inactive). In the case of COCCN1C(=O)N(c2ccc(Cl)cc2)C(=O)C1CC(=O)Nc1cc(OC)cc(OC)c1 (stereo unspecified), the inhibition is reported as 17% (inactive). In the case of O=C1CC2(CCN(C(=O)COc3ccc(F)cc3)CC2)Oc2ccccc21, the inhibition is reported as -3.05% (inactive). In the case of CC(=O)N1CCN(C(=O)C2(NC(=O)Nc3ccc(C)cc3)CCCCC2)CC1, the inhibition is reported as -13.7% (inactive). In the case of CC(C=Cc1ccccc1)=NNS(=O)(=O)c1ccc([N+](=O)[O-])cc1, the inhibition is reported as 21.6% (inactive). In the case of CC1CN(c2nc(Nc3ccccc3)nc(N)c2[N+](=O)[O-])CC(C)O1 (stereo unspecified), the inhibition is reported as 38% (active). In the case of COCCn1c(SCc2nc3cc(OC)c(OC)cc3c(=O)[nH]2)nnc1-c1ccncc1, the inhibition is reported as 13.8% (inactive). With COc1ccc(N2CCN(C(=O)CCNC(=O)c3ccc(Br)cc3)CC2)cc1 the inhibition was 4.57% (inactive). In the case of CCOc1cc(C)ccc1OCc1nnc(SCC(=O)Nc2cccc(C(=O)O)c2)n1-c1ccccc1, the inhibition is reported as -9.28% (inactive). In the case of CCOc1ccccc1NC(=O)c1cc(S(=O)(=O)N2CCC3(CC2)OCCO3)ccc1F, the inhibition is reported as 3.17% (inactive). For COc1cc(OC)cc(C(=O)OCC(=O)Nc2sccc2C(N)=O)c1, the inhibition was 0.966% (inactive). For CCCCNC(=O)CSc1nc2ccc(NC(=O)CSc3nnc(COc4ccccc4C)n3C)cc2s1, the inhibition was 39.2% (active). For O=C(NCCc1nnc2ccc(SCC(=O)N3CCOCC3)nn12)c1ccccc1, the inhibition was 9.19% (inactive). For CC1(C)N=C(N)NC(Nc2ccc(Cl)cc2)=N1, the inhibition was 9.6% (inactive). In the case of Nc1nonc1-c1noc(-c2ccc(Br)o2)n1, the inhibition is reported as 34.9% (inactive). For COCCNc1nc(N)c([N+](=O)[O-])c(N2CCCCCC2)n1, the inhibition was 23.7% (inactive). For CN(Cc1nc2ccccc2c(=O)[nH]1)Cc1cc(=O)oc2ccc3ccccc3c12, the inhibition was 14.1% (inactive). In the case of COCCN(C(=S)Nc1cccc(Cl)c1C)C(C)c1ccco1 (stereo unspecified), the inhibition is reported as 2.25% (inactive). In the case of CCCCOC(=O)Nc1sc2nc(C)cc(C)c2c1-n1cccc1, the inhibition is reported as -12.8% (inactive). In the case of CC(CCc1ccccc1)NC(=O)COC(=O)c1ccc(F)cc1 (stereo unspecified), the inhibition is reported as 3.96% (inactive). With COc1cc(N2CCCC2)c(OC)cc1/C=C(/C#N)c1cccc(Br)c1 the inhibition was 45.8% (active). In the case of CCOC(=O)C1CCN(C(=O)C2CCN(S(=O)(=O)CC)CC2)CC1, the inhibition is reported as 6.26% (inactive). For CCN(CC)S(=O)(=O)c1ccc(N(C)Cc2ccc(C(F)(F)F)cc2)nc1, the inhibition was 3.82% (inactive). In the case of COc1ccc(-c2cc(C(=O)n3cnc4ccccc43)c3ccccc3n2)cc1, the inhibition is reported as 38.1% (active). For COc1ccc(CCC(=O)OCC(=O)Nc2ccc(C)c(S(=O)(=O)N(C)C)c2)cc1, the inhibition was -9.73% (inactive). In the case of CC(=O)N1CCN(c2ccc(NCc3ccc(C(C)C)cc3)cc2)CC1, the inhibition is reported as 36.1% (active). For COc1ccccc1NC(=O)CCN1CCN(c2ccc(Cl)cc2)CC1, the inhibition was 8.41% (inactive). With CC(NC(=O)c1ccco1)C(=O)Nc1nc(-c2ccccn2)cs1 (stereo unspecified) the inhibition was -5.6% (inactive). For O=C(NCCC1=CCCCC1)c1ccc(Cl)c([N+](=O)[O-])c1, the inhibition was 7.85% (inactive). In the case of CCNc1nc(NC(C)C)nc(N2CC(=O)N(CC(=O)OCC)C2=N)n1, the inhibition is reported as 3.01% (inactive). In the case of COc1ccccc1-c1nnc(-c2ccc(F)cc2)o1, the inhibition is reported as 45% (active).
